Bioassay records: PubChem, National Center for Advancing Translational Sciences (NCATS)
Hits are enriched below; roughly 12% of the tested compounds scored in any of these assays.
HP1b chromo inh: blocks HP1-beta chromodomain binding to methylated histone tails; P83916; AlphaScreen HP1-beta / biotin-H3K9me3 peptide binding; Potency, µM (top dose mostly 114 µM), actives largely listed as inhibitors; actives 0.56% (n = 390,000); note: nearly all actives have a fitted effect of over 70% in size
Target sequence (P83916 whole entry, looked up): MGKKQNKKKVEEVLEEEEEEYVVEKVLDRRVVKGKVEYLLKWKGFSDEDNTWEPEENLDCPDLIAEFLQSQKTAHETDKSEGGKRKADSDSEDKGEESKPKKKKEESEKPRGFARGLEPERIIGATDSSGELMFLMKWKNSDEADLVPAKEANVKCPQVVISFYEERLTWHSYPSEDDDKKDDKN
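HP1-beta protein (50 nM final) preincubated 30 min at room temperature with biotinylated H3(1-18)K9me3 peptide (50 nM) in PBS pH 7.4, 0.01% Tween-20, then compound added for 30 min. AlphaScreen streptavidin donor/nickel chelate acceptor beads (10 ug/mL final), 30 min dark, luminescence read.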
JMJD2A Tudor inh: JMJD2A Tudor domain (human) inhibition. actives 4.4% (n = 390,000). AlphaScreen JMJD2A-Tudor / H3K4me3 peptide binding. Potency, µM (series often up to 114 µM), most hits filed as inhibitors. O75164; note: nearly all actives have a fitted effect of over 50% in size
G9a inh: G9a (human) methyltransferase inhibition; Q96KQ7; G9a H3K9 monomethylation, AlphaScreen, 2 h; actives 8.8% (n = 350,000); Potency, µM (highest dose often 102 µM), usual class: inhibitors; note: nearly all actives have a fitted effect of over 75% in size
Target sequence (Q96KQ7 913-1193 limits assumed): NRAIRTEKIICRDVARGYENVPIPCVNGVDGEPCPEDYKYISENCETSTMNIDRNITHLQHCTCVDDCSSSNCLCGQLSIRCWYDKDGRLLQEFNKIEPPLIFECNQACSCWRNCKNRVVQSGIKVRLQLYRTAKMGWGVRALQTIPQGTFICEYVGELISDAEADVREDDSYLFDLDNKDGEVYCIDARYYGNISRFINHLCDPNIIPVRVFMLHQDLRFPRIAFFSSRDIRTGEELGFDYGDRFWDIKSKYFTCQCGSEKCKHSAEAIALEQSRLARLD
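AlphaScreen read-out: biotin-H3K9 peptide (500 nM) methylation by 20 nM enzyme with 20 uM SAM, 2 h at room temperature after 15 min compound preincubation; anti-monomethyl H3K9 antibody plus donor/acceptor beads, 10 min dark.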
BAZ2B block: inhibitors of human BAZ2B bromodomain; Q9UIF8; AlphaScreen BAZ2B-H3K14Ac peptide displacement; Potency, µM (highest dose often 114 µM), most hits filed as inhibitors; actives 4.4% (n = 360,000); AID 504333; note: nearly all actives have a fitted effect of over 60% in size
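BAZ2B (50 nM) with biotin-H3(5-23)K14Ac peptide (50 nM) in PBS pH 7.4, 0.01% Tween-20, preformed 30 min, then compound 30 min at room temperature; top concentration 110uM. AlphaScreen streptavidin donor/nickel chelate acceptor beads (10 ug/mL final), 20 min dark, signal read.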
Sfp PPTase inh: Sfp phosphopantetheinyl transferase inhibition; AID 1490; Biochemical Sfp PPTase activity, qHTS; Q9F4F7; Potency, µM, actives largely listed as inhibitors; actives 3.5% (n = 310,000);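 note: the enzyme is Sfp with the accession as filed and its product quenches rhodamine fluorescence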
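Buffer: 50 mM Hepes-Na pH 7.6, 10 mM MgCl2, 0.01% Nonidet P-40, 0.01% BSA. Enzyme 15 nM, pre-exposed to compound 15 min; substrates then added and fluorescence change tracked over 30 min.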
Hits are given with their value; 0 = inactive; ? = inconclusive; - = no result given; ! = not active in a repeat; [ ] = dose if it differs, or a comment. Calls come from the whole dose curve; as a rule, active = well fitted curve in the direction sought with a large enough effect; inconclusive = small, poorly fitted or top-dose-only effect, or another doubt; inactive = no such curve, though single readings can be large; an effect the other way counts as inactive or inconclusive.

SMILES	HP1b chromo inh	JMJD2A Tudor inh	G9a inh	BAZ2B block	Sfp PPTase inh
O=C1CCc2cc(S(=O)(=O)NCc3ccccc3)ccc2N1	-	0	-	-	-
CCNC(=S)NNC(=O)CSc1nc2ccccc2n1C	0	89.1µM	-	0	0
Oc1ccccc1C=NN1CCCCCC1	?	45µM	-	-	-
CCN(CC(=O)Nc1cc(Cl)ccc1C)C(=O)c1ccc(N2CCCC2=O)cc1	0	0	0[12.7 µM]	0	-
COc1ccc(NC(=O)c2cc3c(=O)n(Cc4ccco4)ccc3nc2C)c(OC)c1	0	0	?	0	-
CCNc1nc(NC(C)C)nc(N(C)C#N)n1	0	0[11.4 µM]	-	0	0
CCOC(=O)C1=C[C@]2(CC)CCCN3CCc4c(n1c1ccccc41)[C@@H]32	0	0	22.4µM!	?	0
COc1cc(N=Nc2ccc(C(=O)N(C)C)cc2)c(C)cc1N	20µM	3.5µM	-	-	-
N/C(=N\OC(=O)COc1ccc2ccccc2c1)c1ccccn1	0	?	0[0.501 µM]	0	89µM
ClC(Cl)(c1nnnn1-c1ccccc1)c1nnnn1-c1ccccc1	?	20µM	0.56µM	56µM	2.8µM
C=CCn1cn[nH]c1=S	0	?	13µM	?	?
CC(C)OC(=O)CNc1n[nH]c(=S)[nH]c1=O	0	79µM	25µM	0	45µM
Cc1sc(-n2cccc2)c(C(C)NC(=O)Nc2cccc(C(F)(F)F)c2)c1C (stereo not drawn)	0	0	0	0	-
CC(Oc1cccc(Br)c1)C(=O)NNC(=O)CCS(=O)(=O)c1ccccc1 (stereo not drawn)	0	0	-	-	-
COc1ccc2c(c1)Sc1ccccc1N2CCN(C)C	32µM	?	?	25µM	0
O=C(NC(=S)Nc1ccccc1N1CCOCC1)c1ccc([N+](=O)[O-])cc1	?	0	0	?	0
CCCCNC(=O)c1ccc2c(c1)ncn2-c1cc(OC)ccc1OC	0	0	?	0	-
O=C(NNC(=S)NC(=O)c1cccc([N+](=O)[O-])c1)c1ccc(Br)cc1	0	0	45µM	0	0
COc1cccc(-c2cncnc2Nc2ccc(F)cc2)c1	-	-	0[0.501 µM]	-	79.4µM
CCc1ccc(N(C(C)=O)c2nc(CCl)cs2)cc1	0	0	18µM	0	0
COc1cccc(CNc2ccc(F)c([N+](=O)[O-])c2)c1O	0	?	50µM	0	0
COc1ccc(NC(=O)c2cccn2-c2nnc(N3CCCCC3)s2)c(OC)c1	0	0	0	0	-
Cc1ccc(C2/C(=C(\O)c3c(C)nc4c(C)cccn34)C(=O)C(=O)N2CCN(C)C)o1 (stereo not drawn)	0	0	-	-	-
Cc1ccc(-n2cc(-c3ccccc3)[nH]c2=O)cc1F	0	0	?	0	0
CCCCC(=O)Nc1ccc(C(=O)OCc2cc(=O)n3nc(C4CC4)sc3n2)cc1	0	0	0	0	-
SMILES	HP1b chromo inh	JMJD2A Tudor inh	G9a inh	BAZ2B block	Sfp PPTase inh
Fc1cccc(C2NN=C(c3ccccc3)S2)c1 (stereo not drawn)	0	0	?	0	0
CCCSc1nc2sc3c(c2c(=O)n1-c1ccccc1)CCC(C)C3 (stereo not drawn)	0	0	0	0	-
Clc1cccc(NCc2nnc(SCc3ccc(Cl)cc3Cl)o2)c1	0	0	0	0	0
CCOC(=O)C1CCN(c2c(C(=O)c3ccc(OCC)cc3)cnc3ccc(OC)cc23)CC1	0	?	?	?	-
O=C(NCc1ccc(F)cc1Cl)c1cc(=O)[nH]c2ccc(S(=O)(=O)N3CCCCC3)cc12	0	0	0	0	-
COc1cc(OC)cc(C(=O)NNC(=O)c2nn(C)c(=O)c3ccccc23)c1	0	0	-	-	-
Cc1cc2ccccc2n1CCNC(=O)c1ccccc1	0	?	?	?	50µM
COc1ccc(NC(=O)c2cccs2)cc1OC	0	0	0	0	0
CC(C)c1ccc(NC(=O)C2C3C=CC(CC3)C2C(=O)O)cc1 (stereo not drawn)	0	0	-	-	-
O=C(NNC(=O)c1cccc(Cl)c1)NNC(=O)c1cccc(Cl)c1	0	0	-	-	-
CC(C)CC(=O)NC1CC(=O)N(c2ccc3c(c2)OCCO3)C1 (stereo not drawn)	0	100µM	0	0	-
Cc1ccc(C2=NN(C(=O)CSc3nnnn3C)C(c3ccco3)C2)cc1 (stereo not drawn)	0	0	0.89µM	0	-
Cc1ccc(C(c2nnnn2CC2CCCO2)N2CCN(C)CC2)cc1 (stereo not drawn)	0	0	-	0	0
Cc1c(NC(=O)c2cc([N+](=O)[O-])ccc2N2CCOCC2)cccc1-c1nc2ccccc2o1	0	0	0	0	-
Cc1ccc(N(Cc2cc(=O)[nH]c3ccccc23)C(=O)C(C)C)c(C)c1	0	0	?	0	0
CC(C)CNC(=O)C1CCN(Cc2ccc(OCc3ccccc3)cc2)CC1	?	1.1µM	?	?	0
Cc1cc2nc(-c3ccccn3)c(-c3ccccn3)nc2cc1C	-	-	0	0	0
CCOc1ccc(CNC(=O)CCC(=O)n2nc(C)c3ccccc32)cc1	0	0	-	0	0
CCN(C(=O)Cn1nnc2sc(-c3ccccc3)cc2c1=O)c1cccc(C)c1	0	?	4.47µM	0	-
CC1Cc2cc(/C(O)=C3/C(=O)C(=O)N(Cc4cccnc4)C3c3cccc(O)c3)ccc2O1 (stereo not drawn)	0	0	?	0	0
Cc1cc2[nH]c(=S)[nH]c2cc1C	39.8µM	?	1.78µM	0	35.5µM
CCOc1cnc(-c2c(-c3c(Cl)cccc3Cl)noc2C)o1	44.7µM	0	44.7µM	44.7µM	0
O=C(Nc1ccccc1Cc1ccccc1)C1CC(=O)N(c2ccc3c(c2)OCCO3)C1 (stereo not drawn)	0	?	3.5µM	50µM	0
Cc1c(C(=O)NNS(=O)(=O)c2ccccc2)sc(=S)n1C	0	8.9µM	0	?	0
COc1ccc(OC)c(C(c2nnnn2CCc2ccccc2)N2CCN(c3ccccc3)CC2)c1 (stereo not drawn)	0	0	0	0	0
SMILES	HP1b chromo inh	JMJD2A Tudor inh	G9a inh	BAZ2B block	Sfp PPTase inh
Cc1onc(-c2ccccc2Cl)c1C(=O)N1CCN(c2ccc(F)cc2)CC1	0	0	0	0	0
CC1=C(C(=O)Nc2ccc(Cl)cc2)C(C(C)C)n2nc(SCc3cccc(C)c3)nc2N1 (stereo not drawn)	0	0	0	0	-
COc1ccc(C(=O)N2CCN(CCNC(=O)C(=O)Nc3ccc(F)cc3)CC2)cc1OC	0	0	0	0	0
COCCCN1C(=O)C(=O)/C(=C(/O)c2ccc(S(=O)(=O)N3CCCCC3)cc2)C1c1cccc(OC)c1 (stereo not drawn)	0	0	45µM	0	0
O=C(C[n+]1ccccc1)N/N=C/c1ccc(Cl)cc1	0	?	0[12.7 µM]	50.1µM	-
Cc1cc(Cl)cc2c1NC(=O)[C@]21[C@@H]2C(=O)N(Cc3ccccc3)C(=O)[C@@H]2[C@@H]2CCCN21	0	?	?	?	0
Cc1ccc(C(c2sc3ncnn3c2O)N2CCC(C)CC2)cc1 (stereo not drawn)	0	0	0	0	0
COc1ccc(CNC(=O)Cn2ncn3c(cc4ccccc43)c2=O)cc1	0	0	-	0	0
COc1ccccc1NC(=O)CCC(=O)c1ccc(-c2ccccc2)cc1	0	25µM	0	0	0
